Source: PubChem BioAssay (NCATS)
Several values for one entry are separate records, joined by “and”; a condition that tells them apart may be missing. Equal values may be shown once. Inconclusive results are not listed. Activity calls are given as the source filed them. Calls follow the shape of the dose curve; as a rule, active = well fitted inhibition curve with a large enough effect; inconclusive = small, poorly fitted or top-dose-only effect; inactive = flat fitted curve, though single readings scatter.

Tests used:
[1] = qHTS profiling for inhibitors of Plasmodium falciparum proliferation (AID 504749); also: nearly all actives have a fitted effect of over 60% in size;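 as to activity, negative = inhibition: 0% = DMSO vehicle and full inhibition = artemisinin control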; details: P. falciparum in erythrocytes, SYBR Green DNA, 72 h
How it was run: (§1)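 Parasite proliferation within erythrocytes, 72 h exposure. Endpoint: SYBR Green I fluorescence after overnight lysis at room temperature. Controls: 0.29 uM artemisinin, DMSO.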

3D7 = test: as above; details: P. falciparum in erythrocytes, SYBR Green DNA, 72 h; series mostly up to 28.7 µM
How it was run: as §1

7G8 = test: as above; details: P. falciparum in erythrocytes, SYBR Green DNA, 72 h; series mostly up to 28.7 µM
How it was run: as §1

[2] = at 28.7 µM (top of the series), parasite line A
[3] = at 28.7 µM (top of the series), parasite line B
[4] = at 12.8 µM (top of the series), parasite line A
[5] = at 12.8 µM (top of the series), parasite line B
Potency is read from the fitted curve at half-maximal effect.

CCOC(=O)c1ccc(O)cc1
inactive: activity, negative = inhibition [1, 2] 6.51% | activity, negative = inhibition [1, 3] -7.49% | Potency (3D7) | Potency (7G8)

O=C(O)[C@@H]1CSCN1
inactive: activity, negative = inhibition [1, 2] 8.72% | activity, negative = inhibition [1, 3] -0.798% | Potency (3D7) | Potency (7G8)

c1ccc(CN(CC2=NCCN2)c2ccccc2)cc1
active: Potency (7G8) 4.47 µM
inactive: activity, negative = inhibition [1, 2] -1.61% | activity, negative = inhibition [1, 3] -1.95% | Potency (3D7)

CCN(CC)CCNC(C(=O)OCCC(C)C)c1ccccc1 (stereo not given)
active: Potency (7G8) 12.6 µM
inactive: activity, negative = inhibition [1, 2] 6.18% | activity, negative = inhibition [1, 3] 14.1% | Potency (3D7)

NS(=O)(=O)c1cc2c(cc1Cl)NC(CSCc1ccccc1)=NS2(=O)=O
inactive: activity, negative = inhibition [1, 4] 2.74% | activity, negative = inhibition [1, 5] 12.8% | Potency (3D7) | Potency (7G8)

C=Cc1c(C)c2cc3[nH]c(cc4nc(cc5nc(cc1[nH]2)C(C)=C5CCC(=O)O)C(CCC(=O)O)=C4C)c(C)c3C=C
inactive: activity, negative = inhibition [1, 2] -6.02% | activity, negative = inhibition [1, 3] 6.67% | Potency (3D7) | Potency (7G8)

C[C@@H]1CN(c2c(F)c(F)c3c(=O)c(C(=O)O)cn(C4CC4)c3c2F)C[C@H](C)N1
inactive: activity, negative = inhibition [1, 2] 9.49% | activity, negative = inhibition [1, 3] 3.41% | Potency (3D7) | Potency (7G8)

O=C(O)c1ccccn1
inactive: activity, negative = inhibition [1, 2] 0.929% | activity, negative = inhibition [1, 3] -26.4% | Potency (3D7) | Potency (7G8)

CCN(CC)CCSC(=O)C(c1ccccc1)c1ccccc1
inactive: activity, negative = inhibition [1, 2] 10.5% and 6.38% | activity, negative = inhibition [1, 3] -0.418% and -7.05% | Potency (3D7) | Potency (7G8)

CC(O)CN(CCN(CC(C)O)CC(C)O)CC(C)O (stereo not given)
inactive: activity, negative = inhibition [1, 2] 7.8% | activity, negative = inhibition [1, 3] -1.51% | Potency (3D7) | Potency (7G8)

O=C1NC(=O)[C@@]2(CCOc3ccc(F)cc32)N1
inactive: activity, negative = inhibition [1, 2] 7.16% | activity, negative = inhibition [1, 3] 9.22% | Potency (3D7) | Potency (7G8)

CNCCCC1c2ccccc2C=Cc2ccccc21
inactive: activity, negative = inhibition [1, 4] 3.94% | activity, negative = inhibition [1, 5] -1.98% | Potency (3D7)
active: Potency (7G8) 5.62 µM

NC(CSCC(=O)O)C(=O)O (stereo not given)
inactive: activity, negative = inhibition [1, 2] -7.77% | activity, negative = inhibition [1, 3] -0.351% | Potency (3D7) | Potency (7G8)

COc1cc(C)c(Cc2cnc(N)nc2N)cc1OC
inactive: Potency (7G8)
active: Potency ([1]; parasite line A) 4.47 µM | Potency ([1]; parasite line B) 11.2 µM | Potency (3D7) 11.2 µM

NC(=O)NNc1ccccc1
inactive: activity, negative = inhibition [1, 2] -7.35% and 18% | activity, negative = inhibition [1, 3] 13.9% and 11.9% | Potency (3D7) | Potency (7G8)

CC(=O)NC(Cc1ccccc1)C(=O)O (stereo not given)
inactive: activity, negative = inhibition [1, 2] 3.68% | activity, negative = inhibition [1, 3] 2.97% | Potency (3D7) | Potency (7G8)

Cc1cc(O)cc2c1O[C@](C)(CCC[C@H](C)CCC[C@H](C)CCCC(C)C)CC2
inactive: activity, negative = inhibition [1, 2] -4.03% | activity, negative = inhibition [1, 3] -6.42% | Potency (3D7) | Potency (7G8)

CCCCc1ncc(/C=C(\Cc2cccs2)C(=O)O)n1Cc1ccc(C(=O)O)cc1
inactive: activity, negative = inhibition [1, 2] 6.94% | activity, negative = inhibition [1, 3] 4.94% | Potency (3D7) | Potency (7G8)

COc1ccc2c(c1)C(=O)N(CCc1ccc(S(=O)(=O)NC(=O)NC3CCCCC3)cc1)C(=O)C2(C)C
inactive: activity, negative = inhibition [1, 4] 4.32% | activity, negative = inhibition [1, 5] -5.51% | Potency (3D7) | Potency (7G8)

CCOc1ccc2ccccc2c1C(=O)N[C@@H]1C(=O)N2[C@@H]1SC(C)(C)[C@@H]2C(=O)O
inactive: activity, negative = inhibition [1, 4] 11.5% | activity, negative = inhibition [1, 5] -19.5% | Potency (3D7) | Potency (7G8)

O=C1c2c(O)cccc2Cc2cccc(O)c21
inactive: activity, negative = inhibition [1, 2] 14.6% | activity, negative = inhibition [1, 3] -4.21% | Potency (3D7) | Potency (7G8)

CC1(C)[C@@H]2CC[C@@]1(C)C(=O)C2
inactive: activity, negative = inhibition [1, 2] 5.82% | activity, negative = inhibition [1, 3] 6.35% | Potency (3D7) | Potency (7G8)

O=Cc1ccccc1C=O
inactive: activity, negative = inhibition [1, 2] -1.21% | activity, negative = inhibition [1, 3] 5.64% | Potency (3D7) | Potency (7G8)

Nc1nc2c(ncn2CCC(CO)CO)c(=O)[nH]1
inactive: activity, negative = inhibition [1, 2] 3.65% | activity, negative = inhibition [1, 3] -4.23% | Potency (3D7) | Potency (7G8)

COc1ccc(S(=O)(=O)Nc2nnc(CC(C)C)s2)cc1
inactive: activity, negative = inhibition [1, 2] 3.77% and -5.99% | activity, negative = inhibition [1, 3] 15.9% and -5.44% | Potency (3D7) | Potency (7G8)

COc1ccc(Cl)cc1C(=O)NCCc1ccc(S(=O)(=O)NC(=O)NC2CCCCC2)cc1
inactive: activity, negative = inhibition [1, 2] 10.8% | activity, negative = inhibition [1, 3] 8.21% | Potency (3D7) | Potency (7G8)

O=c1cc(CO)occ1O
inactive: activity, negative = inhibition [1, 2] 1.47% | activity, negative = inhibition [1, 3] -0.837% | Potency (3D7) | Potency (7G8)

NCC(=O)CCC(=O)O
inactive: activity, negative = inhibition [1, 2] 2.38% | activity, negative = inhibition [1, 3] -2.04% | Potency (3D7) | Potency (7G8)

O=C1OC(OC(=O)c2cccnc2Nc2cccc(C(F)(F)F)c2)c2ccccc21 (stereo not given)
inactive: activity, negative = inhibition [1, 2] -4.18% | activity, negative = inhibition [1, 3] 2.45% | Potency (3D7) | Potency (7G8)

CCCOC(=O)c1ccccc1
inactive: activity, negative = inhibition [1, 2] -2.05% | activity, negative = inhibition [1, 3] 2.76% | Potency (3D7) | Potency (7G8)
